Assay results as given in PubChem BioAssay.
Activity calls are given as the source filed them.

Tests used:
[1] = tested on: PRMT1 (protein arginine N-methyltransferase 1); assay: small molecules binding arginine methyltransferase PRMT1 – biochemical, small-molecule microarray, 635 nm fluorescence, primary screen (AID 1088); details: higher = more signal;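 note: binding of Prmt1 protein to compounds spotted on small-molecule microarray slides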
[2] = growth effects on S. cerevisiae YJM789 – YJM789 clinical isolate, OD600, 24 h, basal, primary screen (AID 1089); details: higher = more signal, called active from +8 up or from −8 down;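 note: growth of clinical yeast isolate S. cerevisiae YJM 789 seeded 1000 cells per well; test concentration not given here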
[3] = S. pombe growth modifiers, basal conditions – strain 972, OD600, 24 h, no modulator, primary screen (AID 1090);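 note: basal condition with compound alone and no growth modifier present; test concentration not given here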; details: S. pombe 972 growth, higher = more signal, called active from +8 up or from −8 down
[4] = budding yeast growth modifiers under rapamycin – strain BY4716, OD600, 96 h, primary screen (AID 1091); note: test concentration not given here; details: S. cerevisiae BY4716 + rapamycin, higher = more signal, called active from +8 up or from −8 down
[5] = biological target: Torsin-1A-interacting protein 2 (Homo sapiens) (UniProt Q8NFQ8); assay: small molecules binding lysate-expressed LULL1 – cell lysate, human LULL1 lysate, 635/667 nm fluorescence, primary screen (AID 1092); details: small-molecule microarray, hLULL1 lysate binding, 635 nm fluorescence; higher = more signal;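 note: probe is lysate of COS7 cells overexpressing human LULL1; score merges per-feature 667 nm fluorescence with signal-to-noise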
[6] = optical density change of DRC41 E. coli – strain DRC41, OD650, 24 h, E. coli filamentation project, primary screen (AID 1093);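 note: MC1000 strain lacking acrAB efflux and sulA so SOS filamentation is blocked; test concentration not given here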; details: E. coli DRC41 growth, higher = more signal, called active from +8 up or from −8 down
[7] = probe aLefty2 binding to arrayed compounds – biochemical, biotinylated probe, 635/667 nm fluorescence, primary screen (AID 1094); details: small-molecule microarray, higher = more signal;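 note: score merges spot fluorescence near 667 nm with spot signal-to-noise ratio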
[8] = tested on: Noggin (protein binding on small-molecule microarray); assay: small molecules binding Noggin protein – biochemical, 635/667 nm fluorescence, primary screen (AID 1095); details: 635 nm fluorescence, higher = more signal;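 note: score merges 667 nm feature fluorescence with signal to noise over triplicate slides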
[9] = biological target: Neurogenic locus notch homolog protein 3 (Homo sapiens) (UniProt Q9UM47); assay: small molecules binding NOTCH3 protein – biochemical, 635/667 nm fluorescence, primary screen (AID 1096); details: small-molecule microarray, 635 nm fluorescence, higher = more signal
[10] = probe aEGFR binding to arrayed compounds – biochemical, biotinylated probe, 635/667 nm fluorescence, primary screen (AID 1097); details: small-molecule microarray, higher = more signal;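 note: probe is a biotinylated anti-EGFR antibody binding compounds printed on slides; score combines fluorescence near 667 nm and signal to noise of each spot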
[11] = tested on: Plasmodium falciparum Sir2 (PF13_0152, Sir2A); assay: Plasmodium falciparum Sir2A binding compounds – biochemical, small-molecule microarray, 635 nm fluorescence, primary screen (AID 1098); details: fluorescence 635 nm, higher = more signal;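 note: score merges spot fluorescence intensity with its signal-to-noise ratio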
[12] = probe aDKK1 binding to arrayed compounds – biochemical, biotinylated probe, 635/667 nm fluorescence, primary screen (AID 1099); details: small-molecule microarray, higher = more signal;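 note: score merges 667nm spot fluorescence with signal to noise across triplicate slides; reference of the scale not given here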
[13] = probe aCHRDL2 binding to arrayed compounds – biochemical, biotinylated probe, 635/667 nm fluorescence, primary screen (AID 1100); details: small-molecule microarray, higher = more signal
[14] = change in splice reporter luminescence, either direction, cell-based, HEK293, spliceosome inhibition project, primary screen (AID 1101); details: HEK293 splicing luciferase reporter, 24 h, higher = more signal, called active from +8 up or from −8 down;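 note: HEK293 cells carrying a splicing-competent luciferase reporter gene; test concentration not given here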
[15] = biological target: Fibroblast growth factor 10 (Homo sapiens) (UniProt O15520); assay: compounds binding fibroblast growth factor 10 – biochemical, small-molecule microarray, 635 nm fluorescence, primary screen (AID 1102); details: FGF10 binding, fluorescence 635 nm, higher = more signal
[16] = tested on: glycogen synthase kinase-3 (GSK3A per assay name; protocol says GSK3B); assay: compounds binding glycogen synthase kinase-3 – biochemical, small-molecule microarray, 635 nm fluorescence, GSK3A, primary screen (AID 1103); details: fluorescence 635 nm, higher = more signal; note: the record names both GSK3A and GSK3B
[17] = biological target: Epidermal growth factor receptor (Homo sapiens) (UniProt P00533); assay: compounds binding epidermal growth factor receptor – biochemical, small-molecule microarray, 635 nm fluorescence, primary screen (AID 1104); details: EGFR binding, higher = more signal;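 note: score merges 667 nm emission intensity with spot signal to noise over triplicate slides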
[18] = biological target: Follistatin-related protein 3 (Homo sapiens) (UniProt O95633); assay: compounds binding follistatin-related protein 3 – biochemical, small-molecule microarray, 635 nm fluorescence, primary screen (AID 1105); details: FSTL3 binding, higher = more signal;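 note: score merges emission near 667 nm and signal to noise per printed spot across three slides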
[19] = biological target: Dickkopf-related protein 1 (Homo sapiens) (UniProt O94907); assay: small molecules binding DKK1 protein – biochemical, small-molecule microarray, 635 nm fluorescence scan, primary screen (AID 1106); details: higher = more signal;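 note: score merges emission near 667 nm with signal to noise over three replicate slides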
[20] = tested on: Inhibin beta A chain (activin A); assay: small molecules binding activin A – biochemical, small-molecule microarray, 635 nm fluorescence scan, primary screen (AID 1107); details: INHBA, higher = more signal;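 note: mouse activin A protein probed at 4.33 µg/mL on printed slides; score merges bound-protein fluorescence near 667 nm with spot signal-to-noise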

Sequence of Follistatin-related protein 3 (Homo sapiens) (O95633 whole entry, looked up): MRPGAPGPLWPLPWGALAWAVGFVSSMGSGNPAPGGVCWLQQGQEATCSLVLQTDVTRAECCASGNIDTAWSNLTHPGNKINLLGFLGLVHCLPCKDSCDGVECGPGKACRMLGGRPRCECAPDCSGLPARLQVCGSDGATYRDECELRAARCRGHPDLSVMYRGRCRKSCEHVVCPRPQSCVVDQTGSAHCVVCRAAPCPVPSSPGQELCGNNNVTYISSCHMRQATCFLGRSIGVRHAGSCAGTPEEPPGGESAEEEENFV
Sequence of Fibroblast growth factor 10 (Homo sapiens) (O15520 whole entry, looked up): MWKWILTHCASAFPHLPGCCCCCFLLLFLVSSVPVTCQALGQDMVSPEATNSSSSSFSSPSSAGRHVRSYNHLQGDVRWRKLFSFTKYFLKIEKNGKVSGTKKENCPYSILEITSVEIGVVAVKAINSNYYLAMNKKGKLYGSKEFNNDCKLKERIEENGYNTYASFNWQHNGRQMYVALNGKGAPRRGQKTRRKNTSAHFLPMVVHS
Sequence of Torsin-1A-interacting protein 2 (Homo sapiens) (Q8NFQ8 whole entry, looked up): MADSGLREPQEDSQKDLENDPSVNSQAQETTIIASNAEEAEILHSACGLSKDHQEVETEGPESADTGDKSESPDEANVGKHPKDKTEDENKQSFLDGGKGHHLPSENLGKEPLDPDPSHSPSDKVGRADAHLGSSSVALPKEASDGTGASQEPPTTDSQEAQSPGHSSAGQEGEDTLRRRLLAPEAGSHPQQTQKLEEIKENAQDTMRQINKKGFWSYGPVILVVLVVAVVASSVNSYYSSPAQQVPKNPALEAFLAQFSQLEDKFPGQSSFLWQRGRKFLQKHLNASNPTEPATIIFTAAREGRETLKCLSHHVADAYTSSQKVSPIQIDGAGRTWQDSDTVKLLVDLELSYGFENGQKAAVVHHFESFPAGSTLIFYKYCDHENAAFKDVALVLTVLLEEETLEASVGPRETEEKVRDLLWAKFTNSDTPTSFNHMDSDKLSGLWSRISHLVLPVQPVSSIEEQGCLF
Sequence of Neurogenic locus notch homolog protein 3 (Homo sapiens) (Q9UM47 whole entry, looked up): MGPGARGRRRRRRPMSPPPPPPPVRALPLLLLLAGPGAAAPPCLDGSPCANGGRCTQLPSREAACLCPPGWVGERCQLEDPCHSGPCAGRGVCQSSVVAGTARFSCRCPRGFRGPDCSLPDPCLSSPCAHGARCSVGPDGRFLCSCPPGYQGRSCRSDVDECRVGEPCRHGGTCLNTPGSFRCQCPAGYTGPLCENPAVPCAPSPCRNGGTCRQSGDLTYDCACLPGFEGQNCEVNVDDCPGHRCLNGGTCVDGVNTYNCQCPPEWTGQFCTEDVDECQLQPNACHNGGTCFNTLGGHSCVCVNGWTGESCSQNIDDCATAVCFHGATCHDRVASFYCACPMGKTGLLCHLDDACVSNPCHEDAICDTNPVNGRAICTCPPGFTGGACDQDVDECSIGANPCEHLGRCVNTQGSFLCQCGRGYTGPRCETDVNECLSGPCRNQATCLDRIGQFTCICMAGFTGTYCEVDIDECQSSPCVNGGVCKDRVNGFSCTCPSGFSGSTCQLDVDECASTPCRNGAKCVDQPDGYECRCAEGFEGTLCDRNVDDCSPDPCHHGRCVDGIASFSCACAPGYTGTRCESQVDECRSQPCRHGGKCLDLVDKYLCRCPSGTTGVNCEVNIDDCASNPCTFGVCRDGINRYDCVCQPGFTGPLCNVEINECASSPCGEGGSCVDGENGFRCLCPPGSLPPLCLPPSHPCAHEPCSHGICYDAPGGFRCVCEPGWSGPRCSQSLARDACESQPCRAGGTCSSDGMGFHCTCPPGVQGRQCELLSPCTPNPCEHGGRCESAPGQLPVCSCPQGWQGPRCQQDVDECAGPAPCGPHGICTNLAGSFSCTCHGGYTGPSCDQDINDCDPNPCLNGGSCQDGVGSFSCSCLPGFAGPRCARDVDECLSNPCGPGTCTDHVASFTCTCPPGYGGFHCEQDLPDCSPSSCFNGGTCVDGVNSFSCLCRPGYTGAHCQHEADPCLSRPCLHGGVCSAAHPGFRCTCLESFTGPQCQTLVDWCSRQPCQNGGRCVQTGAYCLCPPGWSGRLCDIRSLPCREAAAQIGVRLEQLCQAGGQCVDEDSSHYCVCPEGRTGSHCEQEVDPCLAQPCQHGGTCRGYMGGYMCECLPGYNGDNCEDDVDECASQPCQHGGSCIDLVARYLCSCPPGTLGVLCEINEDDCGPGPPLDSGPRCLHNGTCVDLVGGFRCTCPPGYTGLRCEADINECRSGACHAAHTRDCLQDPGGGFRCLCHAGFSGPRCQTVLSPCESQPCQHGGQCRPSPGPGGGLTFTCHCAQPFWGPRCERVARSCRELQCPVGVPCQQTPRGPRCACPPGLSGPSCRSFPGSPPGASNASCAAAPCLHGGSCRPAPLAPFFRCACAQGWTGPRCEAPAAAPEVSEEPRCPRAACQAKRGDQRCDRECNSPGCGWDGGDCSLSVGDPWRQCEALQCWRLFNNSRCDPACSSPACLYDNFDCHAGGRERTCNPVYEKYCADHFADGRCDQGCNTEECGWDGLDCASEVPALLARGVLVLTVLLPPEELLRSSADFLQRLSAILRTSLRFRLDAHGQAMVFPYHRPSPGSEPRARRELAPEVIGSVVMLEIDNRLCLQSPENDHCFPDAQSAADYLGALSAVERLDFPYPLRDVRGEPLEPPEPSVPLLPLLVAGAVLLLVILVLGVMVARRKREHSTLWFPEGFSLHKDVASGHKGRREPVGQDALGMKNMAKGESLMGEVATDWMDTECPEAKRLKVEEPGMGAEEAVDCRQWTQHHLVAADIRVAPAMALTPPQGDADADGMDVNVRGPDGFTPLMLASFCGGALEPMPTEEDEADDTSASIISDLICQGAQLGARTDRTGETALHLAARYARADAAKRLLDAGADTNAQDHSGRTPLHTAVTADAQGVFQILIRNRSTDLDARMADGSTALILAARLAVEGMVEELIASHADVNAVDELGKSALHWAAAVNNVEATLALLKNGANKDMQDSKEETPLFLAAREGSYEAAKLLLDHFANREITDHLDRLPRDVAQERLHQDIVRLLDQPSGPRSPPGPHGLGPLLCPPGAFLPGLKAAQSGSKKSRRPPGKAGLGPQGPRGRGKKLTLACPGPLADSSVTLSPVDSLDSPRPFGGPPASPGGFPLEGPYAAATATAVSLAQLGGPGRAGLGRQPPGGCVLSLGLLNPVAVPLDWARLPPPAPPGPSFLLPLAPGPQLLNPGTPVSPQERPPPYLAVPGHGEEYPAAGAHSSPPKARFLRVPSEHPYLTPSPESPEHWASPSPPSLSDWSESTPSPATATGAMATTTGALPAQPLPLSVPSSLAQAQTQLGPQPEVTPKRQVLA
Sequence of Epidermal growth factor receptor (Homo sapiens) (P00533 whole entry, looked up): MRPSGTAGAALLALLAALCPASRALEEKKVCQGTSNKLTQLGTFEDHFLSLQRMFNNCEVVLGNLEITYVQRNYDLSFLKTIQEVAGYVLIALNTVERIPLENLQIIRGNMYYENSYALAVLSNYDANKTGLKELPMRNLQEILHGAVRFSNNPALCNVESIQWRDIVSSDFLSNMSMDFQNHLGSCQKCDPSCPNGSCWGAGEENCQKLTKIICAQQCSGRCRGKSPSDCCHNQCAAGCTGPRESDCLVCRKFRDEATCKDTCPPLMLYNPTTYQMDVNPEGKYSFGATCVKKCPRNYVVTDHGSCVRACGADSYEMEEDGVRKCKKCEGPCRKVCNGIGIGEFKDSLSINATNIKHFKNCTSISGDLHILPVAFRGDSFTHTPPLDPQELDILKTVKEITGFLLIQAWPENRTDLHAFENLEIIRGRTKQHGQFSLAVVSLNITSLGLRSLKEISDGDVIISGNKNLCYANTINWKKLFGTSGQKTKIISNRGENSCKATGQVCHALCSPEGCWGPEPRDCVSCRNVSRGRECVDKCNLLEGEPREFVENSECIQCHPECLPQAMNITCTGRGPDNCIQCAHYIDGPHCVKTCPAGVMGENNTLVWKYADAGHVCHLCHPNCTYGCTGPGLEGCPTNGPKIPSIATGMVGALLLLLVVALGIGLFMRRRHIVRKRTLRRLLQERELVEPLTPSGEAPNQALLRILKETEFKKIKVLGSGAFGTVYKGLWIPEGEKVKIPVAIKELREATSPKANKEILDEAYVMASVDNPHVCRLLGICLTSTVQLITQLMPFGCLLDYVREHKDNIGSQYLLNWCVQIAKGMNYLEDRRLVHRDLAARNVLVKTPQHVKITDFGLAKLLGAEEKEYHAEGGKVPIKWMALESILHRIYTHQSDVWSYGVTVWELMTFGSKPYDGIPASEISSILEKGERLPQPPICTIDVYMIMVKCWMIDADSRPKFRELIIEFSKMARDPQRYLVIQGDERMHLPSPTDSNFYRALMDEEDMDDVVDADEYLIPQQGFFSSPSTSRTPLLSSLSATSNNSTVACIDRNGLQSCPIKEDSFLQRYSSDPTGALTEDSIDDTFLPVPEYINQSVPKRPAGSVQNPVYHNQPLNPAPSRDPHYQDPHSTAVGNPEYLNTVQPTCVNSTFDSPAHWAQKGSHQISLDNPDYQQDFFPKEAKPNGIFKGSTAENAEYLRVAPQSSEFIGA
Sequence of Dickkopf-related protein 1 (Homo sapiens) (O94907 whole entry, looked up): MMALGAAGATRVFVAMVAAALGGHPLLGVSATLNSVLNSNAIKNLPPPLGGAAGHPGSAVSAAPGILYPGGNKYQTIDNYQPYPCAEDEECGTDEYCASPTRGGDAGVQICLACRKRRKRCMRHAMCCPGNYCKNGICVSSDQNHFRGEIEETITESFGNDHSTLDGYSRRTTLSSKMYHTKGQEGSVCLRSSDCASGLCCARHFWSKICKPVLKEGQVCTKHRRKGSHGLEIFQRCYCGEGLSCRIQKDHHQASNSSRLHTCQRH

| Compound | composite z-score [1] | z-score [2] | z-score [3] | z-score [4] | composite z-score [5] | z-score [6] | composite z-score [7] | composite z-score [8] | composite z-score [9] | composite z-score [10] | composite z-score [11] | composite z-score [12] | composite z-score [13] | z-score [14] | composite z-score [15] | composite z-score [16] | composite z-score [17] | composite z-score [18] | composite z-score [19] | composite z-score [20] |
| --- | --- | --- | --- | --- | --- | --- | --- | --- | --- | --- | --- | --- | --- | --- | --- | --- | --- | --- | --- | --- |
| C=C(/C(=C/C[C@@H](OC(C)=O)c1ccc(OCCO)cc1)c1cc(C(=O)OC)ccc1OC)C(C)C | 0.629 | -0.265 (inactive) | 0.272 (inactive) | -1.5 (inactive) | 1.21 | -0.268 (inactive) | -0.152 | 0.902 | 0.843 | -0.176 | 1.28 | 0.0968 | 0.0396 | 0.0641 (inactive) | 1.08 | 0.263 | -0.461 | 0.231 | 0.328 | 0.59 |
| O=C1c2ccccc2[C@](Cc2ccccc2I)(C(=O)NC2CC2)[C@H](c2ccc(CO)cc2)N1Cc1ccccc1C(F)(F)F | 1.55 | -0.124 (inactive) | -0.684 (inactive) | 0.341 (inactive) | 2.76 | -1.8 (inactive) | -0.0817 | 0.894 | 1.06 | -0.139 | 1.43 | -0.349 | 0.768 | -0.987 (inactive) | 0.535 | -0.265 | -0.922 | 0.32 | -0.74 | -0.771 |
| [N-]=[N+]=NCc1ccccc1[C@@H]1OC(c2ccc(OCCCO)cc2)=N[C@]1(Cc1ccccc1N=[N+]=[N-])C(=O)NCCN1CCOCC1 | 1.55 | -0.563 (inactive) | -4.92 (inactive) | -0.889 (inactive) | 3.26 | 0.118 (inactive) | 0.0814 | 1.6 | 1.05 | 0.0809 | 1.54 | 0.251 | 0.851 | -0.312 (inactive) | 1.51 | 1.34 | 0.218 | 1.23 | 0.331 | 0.533 |
| CCCCC=C[C@@H](NC(=O)c1ccccc1)c1ccccc1 | 1.04 | 0.409 (inactive) | 0.336 (inactive) | 0.889 (inactive) | 3.51 | -1.37 (inactive) | -0.0261 | -0.328 | 1.09 | 0.0488 | 0.322 | 0.357 | 0.732 | -0.696 (inactive) | 0.659 | 1.22 | -0.056 | 0.79 | 0.0017 | 1.01 |
| NC(=O)[C@H]1[C@@H]2C(=O)O[C@@H](c3ccccc3)[C@@H](c3ccccc3)N2[C@@H](c2ccc(O)cc2)[C@]12C(=O)Nc1ccc(C#CC3=CCCCC3)cc12 | 1.45 | 1.42 (inactive) | 0.481 (inactive) | 2.1 (inactive) | 2.83 | -1.32 (inactive) | -0.185 | 0.186 | 0.169 | -0.186 | -0.165 | -0.157 | 0.724 | -1.67 (inactive) | 0.0647 | -0.229 | -0.433 | -0.0656 | -0.0761 | 0.0756 |
